Source: PubChem BioAssay
STK33 inh: blocks human STK33 kinase activity | inhibition, % at 12.5 µM | 27,000 tested, 0.44% active | Q9BYT3 | AID 2322 | ADP-Glo luminescence, MBP substrate; in the data active = inhibition above about 20%
Target sequence (Q9BYT3 whole entry, looked up): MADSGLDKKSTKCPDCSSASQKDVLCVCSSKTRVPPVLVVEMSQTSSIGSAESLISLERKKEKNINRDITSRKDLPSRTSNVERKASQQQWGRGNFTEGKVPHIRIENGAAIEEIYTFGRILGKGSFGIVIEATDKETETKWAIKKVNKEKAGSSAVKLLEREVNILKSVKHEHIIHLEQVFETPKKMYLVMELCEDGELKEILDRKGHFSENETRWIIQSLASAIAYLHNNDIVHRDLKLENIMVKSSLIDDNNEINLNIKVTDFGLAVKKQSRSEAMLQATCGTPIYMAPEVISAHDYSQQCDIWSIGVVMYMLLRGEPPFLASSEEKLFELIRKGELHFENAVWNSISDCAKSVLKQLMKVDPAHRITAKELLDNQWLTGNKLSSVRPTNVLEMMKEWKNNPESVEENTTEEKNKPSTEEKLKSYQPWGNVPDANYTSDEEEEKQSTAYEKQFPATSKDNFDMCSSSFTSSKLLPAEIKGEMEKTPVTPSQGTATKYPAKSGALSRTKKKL
PD-1 reversal: reversal of PD-1 mediated T-cell inhibition. primary human CD4 T cells, PD-L1 beads, CellTiter-Glo 96 h. activation, % (no concentration beside the values). 29,000 tested, under 10 active; call rule not given here
NOMO-1 viab: STK33 inhibitor candidate reducing NOMO-1 cell viability. NOMO-1 AML viability, CellTiter-Glo luminescence, 72 h. inhibition, % (concentration not given with the values). 37,000 tested, 7.5% active; in the data active = inhibition above about 80%
Each line names hits and unclear results; the compound was inactive in the other large screens; ! = a repeat was not active. Only a selection was taken, and hits are over-represented in it overall.

O=S(=O)(c1cccc2c(I)cccc12)N1CCCNCC1	none
NC(=NCc1ccccc1)NC(=O)c1nc(Cl)c(N)nc1N	NOMO-1 viab 91.0!
COc1cc(OC)cc(-c2nnc(SCC(=O)Nc3ccc(Cl)cc3C)n2-c2ccccc2)c1	none
COC(=O)C(Cc1c[nH]c2ccccc12)NS(=O)(=O)c1ccc(CNC(=O)c2ccccc2)s1 (stereo not given)	NOMO-1 viab 115.2 (no result: STK33 inh)
C=CC(C)(O)CC(/C=C(\C)CC(/C=C(\C)CCC=C(C)C)OC(C)=O)OC(C)=O (stereo not given)	NOMO-1 viab 98
COc1cccc2sc(NC(=O)c3ccc(S(=O)(=O)N4CCCC(C)C4)cc3)nc12 (stereo not given)	none
C[C@H]1CN([C@@H](C)CO)C(=O)c2cccc(NC(=O)CCCCCC(=O)Nc3ccccc3N)c2O[C@H]1CN(C)S(=O)(=O)c1ccc(Cl)cc1	NOMO-1 viab 115 (no result: STK33 inh)
COc1ccc(NC(C)=S)cc1C	none (no result: STK33 inh)
Cc1ccc(S(=O)(=O)Nc2ccc3c(c2)CC(=O)N([C@@H](C)CO)C[C@@H](C)[C@@H](CN(C)Cc2ccc(Oc4ccccc4)cc2)O3)cc1	NOMO-1 viab 115
CCN(CC)CCNc1ccc(CO)c2sc3ccccc3c(=O)c12	NOMO-1 viab 102 (no result: PD-1 reversal)
CS(=O)(=O)N(CC(=O)Nc1ccc(F)cc1)c1cccc(Br)c1	none
C[C@@H]1CN([C@@H](C)CO)C(=O)c2cccc(NC(=O)Nc3ccccc3)c2O[C@@H]1CN(C)Cc1ccccc1	none (no result: STK33 inh)
O=C(O)CCCc1cc2cc(Br)ccc2o1	none (no result: STK33 inh)
O=C(CCn1cccc(C(F)(F)F)c1=O)Sc1ccccc1	NOMO-1 viab inconclusive (no result: STK33 inh)
C=CC(C)(O)CC/C=C(\C)CCC(O)C(C)(C)O (stereo not given)	none
C[C@@H]1CN([C@H](C)CO)C(=O)Cc2cc(NC(=O)Cc3cn(C)c4ccccc34)ccc2O[C@H]1CN(C)Cc1ccc(C(F)(F)F)cc1	NOMO-1 viab 133
C[C@H]1CN([C@@H](C)CO)C(=O)c2cccc(NC(=O)Nc3ccc(C(F)(F)F)cc3)c2O[C@H]1CN(C)C(=O)Nc1ccc(F)cc1	NOMO-1 viab inconclusive (no result: STK33 inh)
O=c1c(OC2OCC(O)C(O)C2O)c(-c2ccc(O)c(O)c2)oc2cc(O)cc(O)c12 (stereo not given)	none (no result: PD-1 reversal, NOMO-1 viab)
C/C=C(/C)C(=O)OC(COc1c2ccoc2c(OC)c2oc(=O)ccc12)C(C)(C)O (stereo not given)	none
COc1ccc(CCNC(=O)c2cc(-c3cccnc3)nc3c(Cl)cccc23)cc1OC	none
O=c1cc(-c2ccc(O)c(O)c2)oc2cc(O)cc(O)c12	STK33 inh 78.4 (no result: PD-1 reversal)
C[C@@H]1CN([C@H](C)CO)C(=O)c2cc(NC(=O)Nc3ccc4c(c3)OCO4)ccc2O[C@H]1CN(C)Cc1ccncc1	none
C[C@@H]1CN([C@@H](C)CO)C(=O)Cc2cc(N(C)C)ccc2O[C@@H]1CN(C)Cc1ccc(Oc2ccccc2)cc1	NOMO-1 viab 106 (no result: PD-1 reversal)
COc1cc(O)c2c(=O)cc(-c3ccc(OC)c(-c4c(O)cc(O)c5c(=O)cc(-c6ccc(O)cc6)oc45)c3)oc2c1	NOMO-1 viab 107.5 (no result: PD-1 reversal)
CCC(C)[C@H](NC(=O)c1ccco1)C(=O)O (stereo not given in full)	none (no result: STK33 inh)
FC(F)(F)c1cc(-c2ccc3ccccc3c2)no1	NOMO-1 viab 88.1 (no result: STK33 inh)
COc1cccc(S(=O)(=O)NCc2ccc(C(=O)Nc3ccc4sc(C)nc4c3)cc2)c1	none
CC(=O)Nc1ccc(Nc2ncnc3c2cnn3Cc2ccc(Cl)cc2)cc1	none
COc1ccc(NC(=O)Nc2cccc3c2O[C@@H](CN(C)Cc2ccc(C(=O)O)cc2)[C@H](C)CN([C@@H](C)CO)C3=O)cc1	none (no result: STK33 inh)
O=C(CC1(O)C(=O)N(Cc2cccc3ccccc23)c2ccccc21)c1ccccc1[N+](=O)[O-] (stereo not given)	NOMO-1 viab 114
COc1ccc(-n2nnnc2SCC(=O)Nc2ccc(F)cc2F)cc1	none
CC(C)(C)c1ccc(C(=O)N2CCCC2)cc1	none
C[C@H](CO)N1C[C@H](C)[C@@H](CN(C)S(=O)(=O)c2ccc(Cl)cc2)Oc2c(NC(=O)c3ccc(-c4nccs4)cc3)cccc2C1=O	none (no result: STK33 inh)
